# In PubChem BioAssay (NCI):
# Compounds without any hit were thinned out: in the full panel of roughly 83,000, 20% have a hit.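 Plates (96-well) were seeded with cells, treated with compound at one concentration, and incubated for 48 hours before percent growth was determined.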 Unmarked numbers belong to inactive results. Active and inactive are the calls of the source. Rule for the calls: active = growth percent below 10; inactive = the rest.
# Columns and labels:
# Assay in all cases: NCI-60 one-dose screen, 48 h (100 = growth as untreated, 0 = no growth, -100 = all killed)
# DU-145 prostate = details: 10 µM unless noted
# K-562 leukemia = details: 10 µM unless noted
# MALME-3M melanoma = details: 10 µM unless noted
# MDA-MB-231 breast = details: 10 µM unless noted
# RXF 393 renal = details: 10 µM unless noted
# SF-268 CNS = details: 10 µM unless noted
# SF-295 CNS = details: 10 µM unless noted
# SF-539 CNS = details: 10 µM unless noted
# UACC-257 melanoma = details: 10 µM unless noted
# M14 melanoma = details: 10 µM unless noted
# HCT-15 colon = details: 10 µM unless noted
# HT29 colon = details: 10 µM unless noted
# SNB-75 CNS = details: 10 µM unless noted
# SNB-19 CNS = details: 10 µM unless noted
# U251 CNS = details: 10 µM unless noted
# PC-3 prostate = details: 10 µM unless noted
# SK-MEL-5 melanoma = details: 10 µM unless noted
# UACC-62 melanoma = details: 10 µM unless noted
# LOX IMVI melanoma = details: 10 µM
# SK-MEL-28 melanoma = details: 10 µM unless noted
Compound,growth (DU-145 prostate),growth (K-562 leukemia),growth (MALME-3M melanoma),growth (MDA-MB-231 breast),growth (RXF 393 renal),growth (SF-268 CNS),growth (SF-295 CNS),growth (SF-539 CNS),growth (UACC-257 melanoma),growth (M14 melanoma),growth (HCT-15 colon),growth (HT29 colon),growth (SNB-75 CNS),growth (SNB-19 CNS),growth (U251 CNS),growth (PC-3 prostate),growth (SK-MEL-5 melanoma),growth (UACC-62 melanoma),growth (LOX IMVI melanoma),growth (SK-MEL-28 melanoma)
CN(C)Cc1ccccn1,120%,107%,98.7%,98.8%,99.5%,111%,101%,92.1%,99%,97.9%,105%,97.4%,95.7%,103%,99.4%,90.3%,101%,97.8%,96.3%,102%
COc1ccc(/C=N/NC(=O)COCC(=O)N/N=C/c2ccc(OC)cc2)cc1,113%,102%,115%,98.4%,104%,110%,97.1%,100%,96.6%,115%,97.8%,130%,88.6%,110%,96.2%,88.8%,97.9%,101%,102%,100%
CCCC(=O)c1cccs1,109%,112%,107%,104%,102%,105%,95.7%,93.7%,92.5%,105%,100%,98%,88.5%,101%,110%,89.2%,105%,95.1%,95.9%,107%
OCC1CCC(O)C(CO)N1 (centres undefined),113%,116%,106%,106%,107%,106%,91%,87.9%,110%,96.5%,94.1%,108%,70.2%,105%,100%,95%,108%,105%,100%,96.3%
Cc1cc(C)cc(OCC(=O)O)c1,111%,93.3%,92.3%,106%,135%,114%,96.5%,96.2%,100%,102%,94.4%,119%,94.8%,97.1%,103%,104%,110%,98.5%,98.7%,107%
O=Cc1ccc(O)c(O)c1,94.9%,103%,108%,99.7%,88.3%,74.1%,103%,81.9%,93.7%,94.5%,103%,105%,87.2%,86%,102%,82.9%,95.3%,98.2%,91.2%,92.4%
CN(C)c1ccc2nc3ccc(=[N+](C)C)cc-3oc2c1,59%,16.9%,-21.8% (active),-14.6% (active),89.6%,-17.5% (active),50.3%,7.14% (active),-30.1% (active),3.87% (active),33.3%,33.2%,71.3%,14.2%,-29.1% (active),11.4%,23.5%,39.5%,12.2%,66.6%
O=C(CCl)Oc1ccc([N+](=O)[O-])cc1,113%,103%,116%,119%,99.5%,109%,97.3%,109%,112%,103%,110%,119%,91.2%,115%,106%,89.9%,103%,114%,98.1%,114%
Nc1cccc2cccc(O)c12,99.1%,89.5%,75.2%,65.7%,90.6%,96.1%,93.8%,109%,100%,96.7%,83%,107%,78.5%,98.7%,70.5%,69.6%,86.9%,86.4%,85.1%,111%
S=C=Nc1ccc2ccccc2c1,107%,96%,102%,117%,110%,108%,108%,99.9%,99.7%,103%,96.6%,105%,94.5%,101%,97.8%,102%,106%,102%,94.2%,111%
CCNc1ccc2ccccc2c1N=Nc1ccc(N=Nc2ccccc2)cc1,121%,125%,128%,93.4%,118%,117%,107%,104%,123%,104%,104%,112%,100%,112%,109%,87.1%,87.5%,72.6%,93.1%,120%
O=S(=O)(OCCOS(=O)(=O)c1ccccc1)c1ccccc1,100%,96.4%,86%,111%,96%,92.6%,102%,102%,97.2%,92.3%,91.9%,92.2%,93.6%,104%,92.6%,94.4%,93.6%,95.4%,91.7%,112%
CC(=O)N(C(C)=O)c1ccc(C)cc1,107%,99.1%,97.2%,102%,104%,96.9%,93.5%,98%,110%,114%,96%,105%,89.1%,93.8%,97.6%,93.7%,95.5%,91.4%,92.1%,107%
CC1(c2ccccc2)CO1 (centres undefined),111%,106%,118%,108%,120%,107%,110%,102%,102%,108%,102%,112%,89.9%,102%,97.6%,104%,105%,104%,103%,105%
Cc1[nH]c(=S)[nH]c(=O)c1C,110%,99.7%,109%,105%,115%,108%,103%,103%,92.9%,109%,99.4%,104%,93.4%,103%,92.4%,102%,100%,105%,104%,110%
O=C(c1ccccc1)c1ccc(-c2ccc(O)cc2)cc1,69.8%,90.2%,84%,55.4%,-4.28% (active),67.4%,29.6%,79.5%,25.3%,25.8%,57%,120%,43.5%,59.7%,37.3%,76.8%,23.6%,48.5%,73.4%,75.1%
O=C(O)Cc1ccc(Cl)cc1,107%,53.6%,102%,102%,125%,105%,97.5%,99.4%,111%,93.1%,112%,107%,102%,108%,104%,85.7%,114%,110%,103%,132%

Compound,growth (DU-145 prostate),growth (K-562 leukemia),growth (MALME-3M melanoma),growth (MDA-MB-231 breast),growth (RXF 393 renal),growth (SF-268 CNS),growth (SF-295 CNS),growth (SF-539 CNS),growth (UACC-257 melanoma),growth (M14 melanoma),growth (HCT-15 colon),growth (HT29 colon),growth (SNB-75 CNS),growth (SNB-19 CNS),growth (U251 CNS),growth (PC-3 prostate),growth (SK-MEL-5 melanoma),growth (UACC-62 melanoma),growth (LOX IMVI melanoma),growth (SK-MEL-28 melanoma)
C/C(Cc1ccccc1)=N\O,109%,88.6%,110%,113%,112%,101%,117%,108%,107%,105%,96.9%,101%,115%,108%,104%,88.4%,99.4%,106%,119%,111%
COc1ccc(C2CCCCC2=O)cc1 (centres undefined),123%,104%,120%,120%,110%,116%,100%,102%,106%,108%,98.6%,108%,101%,111%,99%,95.4%,110%,110%,96.6%,111%
O=c1n(CC2CO2)c(=O)n(CC2CO2)n1CC1CO1 (centres undefined),38.4%,57.4%,107%,110%,80.2%,53.5%,-10.3% (active),18.8%,86.6%,48.1%,60.5%,69.5%,79.5%,62.4%,54.3%,70%,67.1%,54.1%,52.1%,93%
CCCCCCCCCCCCSC1=C(Cl)C(=O)C(OC)=C(OC)C1=O,60.2%,28.2%,12.5%,55.5%,34.1%,46.1%,38.3%,41.5%,26.8%,64.1%,25.6%,27.8%,44.9%,71.8%,26%,23.1%,-37.6% (active),45.4%,11.7%,105%
COC(=O)Cc1cc(COC(C)=O)ccc1C,116%,108%,110%,125%,107%,113%,121%,111%,108%,106%,106%,96.6%,97.8%,113%,109%,92.6%,110%,104%,108%,113%
CCN(CC)c1ccc2nc3ccc(N=Nc4ccc(N(C)C)cc4)cc3[n+](-c3ccccc3)c2c1,-98% (active),-4.96% (active),-54.1% (active),-46.4% (active),-87.8% (active),9.77% (active),-82.2% (active),-69.2% (active),-52.5% (active),-75% (active),-10.3% (active),-31.8% (active),-98.9% (active),40.3%,-52% (active),6.24% (active),-97.4% (active),-59.1% (active),-91.9% (active),-36.1% (active)
CC(c1ccccc1)N(C)C (centres undefined),119%,28%,141%,99.1%,124%,108%,131%,103%,116%,92.1%,109%,88.2%,59.5%,100%,102%,88.6%,99.6%,94.5%,113%,157%
CCOC(=O)c1c[nH][nH]c1=O,117%,116%,129%,108%,110%,110%,112%,94.9%,59.1%,96.5%,103%,105%,118%,99.1%,103%,108%,105%,96.2%,97.8%,127%
Nc1nc(N)nc(N2CCCCC2)n1,107%,105%,96.3%,96.5%,105%,107%,113%,97.6%,101%,111%,107%,98.2%,118%,115%,101%,99.5%,100%,104%,104%,114%
Cc1ccc(S(N)(=O)=O)cc1Cl,120%,92.3%,116%,98%,125%,108%,113%,106%,109%,105%,104%,104%,91.8%,107%,103%,99.3%,103%,105%,114%,108%
CCOC(=O)c1c(C)[nH]c(C)c1C=O,114%,94.7%,108%,93%,114%,101%,103%,98.9%,69.4%,100%,107%,107%,94.2%,97.1%,88.2%,82.7%,101%,91.2%,97.9%,109%
CCC(C)c1c(N)n(S(=O)(=O)c2ccc(C)cc2)oc1=O (centres undefined),115%,130%,135%,108%,125%,109%,104%,96.6%,90.6%,105%,100%,93.5%,88.9%,106%,104%,94.3%,100%,101%,–,119%
CCCNS(=O)(=O)c1ccc(Cl)cc1,109%,104%,105%,102%,114%,106%,87.8%,98.1%,101%,101%,99.6%,101%,93.4%,104%,99.3%,92.9%,105%,–,101%,108%
NCCCN1CCCC1=O,114%,114%,99.1%,108%,122%,113%,111%,109%,97.3%,113%,116%,112%,116%,95.3%,108%,96.9%,100%,96.4%,–,111%
C=CCS(C)(=O)=O,108%,103%,121%,97.9%,98%,103%,93.8%,96.3%,89.5%,95.8%,102%,97.1%,94.1%,101%,90.4%,101%,104%,–,103%,106%
CC(C)C(=O)OCCOc1ccc(C(C)(C)C)cc1,104%,103%,97.3%,90.5%,109%,96.1%,99.3%,99.5%,87.7%,107%,100%,93.1%,94.1%,98.8%,88.4%,91.6%,102%,–,95.8%,110%
CCC12OC(COc3ccccc3)CN1CCN2c1ccccc1 (centres undefined),106% [100 µM],93.1% [100 µM],98.4% [100 µM],88.8% [100 µM],99.9% [100 µM],92.2% [100 µM],105% [100 µM],95.9% [100 µM],95.8% [100 µM],103% [100 µM],105% [100 µM],111% [100 µM],84.4% [100 µM],96.9% [100 µM],101% [100 µM],102% [100 µM],104% [100 µM],89.5% [100 µM],–,103% [100 µM]
